# Laboratory results from PubChem BioAssay (NCI).
# Compounds without any hit were thinned out: in the full panel of roughly 83,000, 20% have a hit.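 Results are percent growth after 48 hours of single-concentration exposure. 100 means growth as in untreated cells, lower positive values show inhibition; negative values down to -100 show cell death.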 Values without a mark were called inactive. Calls of active or inactive are those of the source. Rule for the calls: active = growth percent below 10; inactive = the rest.
# Tested on: HCT-15 colon
# Test: NCI-60 one-dose screen, 48 h (100 = growth as untreated, 0 = no growth, -100 = all killed)
# Conditions: 10 µM unless noted
row,Compound,growth
1,COc1ccccc1-c1ccc2c(N)c(C(=O)c3ccc4c(c3)OCO4)sc2n1,38.8%
2,CC(=O)C1=C(O)C=C2Oc3c(C(=O)/C=C/c4cc(C(F)(F)F)cc(C(F)(F)F)c4)c(O)c(C)c(O)c3[C@]2(C)C1=O,-73% (active)
3,CC/C=C\C[C@H](O)C/C=C1/C(=O)C=C[C@@H]1C/C=C\CCCC(=O)NC(C)C,-33.9% (active)
4,COc1ccc(C(=O)c2sc3nc4c(cc3c2N)CCCC4)cc1OC,31.2%
5,CS(CCCCN=C=S)=NC(=O)c1c(F)c(F)c(F)c(F)c1F (centres undefined),37.3%
6,COc1ccc(-c2c(C)noc2-c2ccc(O)cc2O)cc1,68.8%
7,COc1ccc(C(=O)c2sc3nc(-c4ccccc4OC)ccc3c2N)cc1OC,58.5%
8,NC1=CC(=O)C(=O)c2ccccc21,92.1%
9,COc1ccc(C(=O)c2sc3nc4c(c(C(F)(F)F)c3c2N)CN(C(C)=O)CC4)cc1OC,84.7%
10,COc1cc(C(=O)/C=C/c2c(C)n([O-])c3ccc(C)cc3[n+]2=O)cc(OC)c1OC,25.9%
11,COc1cc(C2C(C(=O)c3cccs3)=C(O)C(=O)N2CCN2CCOCC2)cc(OC)c1OC (centres undefined),102%
12,COC(=O)C12C3C(=O)N(c4ccc(OC)cc4)C(=O)C3C(c3cn(-c4ccccc4)nc3C)N1[C@H](c1cn(-c3ccccc3)nc1C)[C@@H]1C(=O)N(c3ccc(OC)cc3)C(=O)[C@@H]12 (some centres undefined),101%
13,COc1cc(C2CC(=O)Nc3c2cnn3Cc2ccco2)cc2c1OCCO2 (centres undefined),64.9%
14,COc1ccc(C2CC(=O)Nc3c2c(C)nn3-c2nc3ccccc3[nH]2)cc1 (centres undefined),99.6%
15,CCn1cc2c(cc1=O)-c1nc3ccccc3c3ccnc(c13)C2=O,50.2%
16,NCc1cn2cc(Cl)sc2n1,98.6%
17,CCOc1ccc(Nc2nc(-c3c(C)nc4ncccn34)cs2)cc1,15.4%
18,N#CC1=C(N)Oc2c(ccc3ccccc23)C1c1cccs1 (centres undefined),13.5%
19,CCOC(=O)C12CCCC1=CC(=O)CC2 (centres undefined),106%
20,CCCC(=O)Oc1ccc(/C(=C(/CC)Cc2ccccc2)c2ccc(OCCN3CCCC3)cc2)cc1,41.8%

row,Compound,growth
1,C=C1CCC2C3(C)COC(c4ccc(OC)cc4Br)OC3CCC2(C)C1/C=C/C1=CCOC1=O (centres undefined),65.7%
2,CS(=O)(=O)c1c(Nc2ccccc2)n[nH]c1N,101%
3,CC/C=C\C[C@H](O)C/C=C1/C(=O)C=C[C@@H]1C/C=C\CCCC(N)=O,-36.8% (active)
4,CCN(CC)C12CCCCC1(C)C(C#N)(C#N)C(C#N)=C(N)O2 (centres undefined),106%
5,O=C1c2c[n+](Cc3ccccc3)ccc2-c2nc3ccccc3c3ccnc1c23,18.6%
6,Cc1nn(-c2nc3ccccc3[nH]2)c2c1C(c1ccc3c(c1)OCO3)CC(=O)N2 (centres undefined),47.6%
7,O=c1ccc2cc3ccccc3cc2[nH]1,109%
8,O=C(Nc1cccc2[nH]c(C(F)(F)F)nc12)c1ccc(Br)cc1F,28.5%
9,COc1cc(-c2cnc3nonc3n2)c(OC)c2c1OCO2,87.5%
10,COc1cnc2c(c1)C(=O)c1c-2n(CCCBr)c(=O)c2cc([N+](=O)[O-])ccc12,20.7%
11,Clc1cccc(Nc2nc(Nc3cnc4ccccc4c3)c3[nH]cnc3n2)c1,94.4%
12,COc1cc(C2CC(=O)c3c(C)nn(-c4nc5ccccc5[nH]4)c3C2)cc(OC)c1OC (centres undefined),87%
13,CC(C)Oc1nc2c(c(=O)n(C)c(=O)n2C)n1C,106%
14,CC/C=C\C[C@H](F)C/C=C1/C(=O)C=C[C@@H]1C/C=C\CCCC(=O)OC,-32.8% (active)
15,Cc1ccn2c(-c3csc(Nc4cccc(O)c4)n3)c(C)nc2c1,17.1%
16,O=C(/C=C/c1cc2ccccc2[nH]c1=O)/C=C/c1cc2ccccc2[nH]c1=O,48.2%
17,COc1ccc(-c2cnoc2-c2cc(OC)c3c(c2)OCCO3)cc1,4.48% (active)
18,CC/C(Cc1ccccc1)=C(\c1ccc(OCCN2CCCC2)cc1)c1ccc(OC(C)=O)cc1,60.5%
19,C[C@]12C[C@@H](c3ccoc3)OC(=O)[C@@H]1CC[C@]1(C)[C@@H]2CC[C@@H](O)[C@]1(C)O,85.4%
